Sampled rows, rich in hits. Any-hit rate of the full collection: about 6%.
Tau fluor counter: Counterscreen qHTS for Inhibitors of Tau Fibril Formation, Fluorescence Polarization. tau K18 P301L Alexa594 fluorescence, heparin fibrillization. Potency, µM (top dose mostly 57.7 µM). 0.93% of 280,000 active; also: nearly all actives have a fitted effect of over 55% in size
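Human tau K18 P301L (15 uM unlabeled, 0.24 uM Alexa 594-labeled) in 100 mM sodium acetate pH 7 with 20 uM heparin, 6 hr at 37 C. ThT 30 uM added, 1 hr ambient; Alexa 594 FP and total fluorescence read at 555/632 nm.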
PLK1 PBD inh: qHTS for Inhibitors of PLK1-PDB (polo-like kinase 1 - polo-box domain): Primary Screen; Serine/threonine-protein kinase PLK1 (Homo sapiens), P53350; Plk1 PBD binding of FITC phosphopeptide, fluorescence polarization; Potency, µM, hits mostly inhibitors; 2.8% of 360,000 active; AID 720504, 2013; also: series mostly up to about 57 µM; nearly all actives have a fitted effect of over 65% in size
Target sequence (P53350 whole entry, looked up, the tested form may be a part): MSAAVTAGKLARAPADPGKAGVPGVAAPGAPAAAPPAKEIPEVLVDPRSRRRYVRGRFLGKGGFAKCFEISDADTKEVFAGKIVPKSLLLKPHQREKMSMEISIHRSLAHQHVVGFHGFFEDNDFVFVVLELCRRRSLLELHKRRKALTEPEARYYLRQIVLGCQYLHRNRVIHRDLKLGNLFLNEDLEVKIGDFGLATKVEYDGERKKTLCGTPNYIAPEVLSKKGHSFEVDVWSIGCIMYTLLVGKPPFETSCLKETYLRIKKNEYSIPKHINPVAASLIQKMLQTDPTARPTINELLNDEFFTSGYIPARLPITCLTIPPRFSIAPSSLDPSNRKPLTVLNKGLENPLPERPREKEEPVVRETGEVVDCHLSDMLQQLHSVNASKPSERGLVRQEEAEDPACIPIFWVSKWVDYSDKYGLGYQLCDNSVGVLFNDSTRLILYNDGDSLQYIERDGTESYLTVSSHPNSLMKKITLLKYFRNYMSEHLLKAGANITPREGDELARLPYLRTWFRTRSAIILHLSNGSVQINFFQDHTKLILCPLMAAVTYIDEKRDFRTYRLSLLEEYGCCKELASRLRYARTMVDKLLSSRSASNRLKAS
Tau fibril ThT: qHTS for Inhibitors of Tau Fibril Formation, Thioflavin T Binding. recombinant tau K18 P301L, heparin-induced fibrillization, ThT fluorescence. AID 1460, 2008. Microtubule-associated protein tau (Homo sapiens), P10636. 2.1% of 270,000 active. Potency, µM (doses to about 57.4 µM), most hits filed as inhibitors; also: nearly all actives have a fitted effect of over 55% in size
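Using a mix of unlabeled (15 uM) and Alexa 594-labeled (0.24 uM) tau K18 P301L, heparin-triggered fibrillization over 6 hr at 37 C was scored by ThT fluorescence.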
Sfp inh: qHTS Assay for Inhibitors of Bacillus subtilis Sfp phosphopantetheinyl transferase (PPTase) | 4'-phosphopantetheinyl transferase ffp (Bacillus subtilis), Q9F4F7 | AID 1490, 2009 | 3.5% of 310,000 active | Biochemical Sfp PPTase activity, qHTS | Potency, µM, hits mostly inhibitors;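 also: the enzyme is Sfp with the accession as filed and its product quenches rhodamine fluorescence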
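After 15 min at room temperature with compound, 15 nM Sfp received 5 uM rhodamine-CoA plus 12.5 uM BHQ-2-ybbR (50 mM Hepes pH 7.6, 10 mM MgCl2). Rate came from the fluorescence difference over 30 min, ex 525/em 598 nm.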
VDR inh: Inhibitors of the vitamin D receptor (VDR): qHTS; Vitamin D3 receptor (Homo sapiens), P11473; VDR-SRC2-3 peptide fluorescence polarization, 2 h; Potency, µM, usual class: inhibitors; 0.93% of 400,000 active
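Fluorescence polarization assay measuring small-molecule disruption of VDR binding to the coregulator peptide SRC2-3. Compounds were pin-transferred (23 nl) into the reagent mix and incubated 2 h at room temperature before reading.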
Tau fibril FP: qHTS for Inhibitors of Tau Fibril Formation, Fluorescence Polarization. Potency, µM (series often up to 57.7 µM), actives largely listed as inhibitors. 0.39% of 280,000 active. K18 P301L tau heparin fibrillization, Alexa594 FP, 6 h; also: nearly all actives have a fitted effect of over 55% in size
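Compound effects on tau fibrillization are measured by Alexa 594 fluorescence polarization (ex 555, em 632 nm). K18 P301L tau is used at 15 uM with 0.24 uM labeled tracer, and 20 uM heparin induces aggregation over 6 hr at 37 C.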
A number is an active result; . = inactive; ? = inconclusive; / = no result given; [ ] = another dose, or the depositor's remark. Calls follow the shape of the dose curve; as a rule, active = well fitted curve in the direction sought with a large enough effect; inconclusive = small, poorly fitted or top-dose-only effect, or another doubt; inactive = no such curve, though single readings can be large; an effect the other way counts as inactive or inconclusive.

SMILES	Tau fluor counter	PLK1 PBD inh	Tau fibril ThT	Sfp inh	VDR inh	Tau fibril FP
CC1=C(C(N)=O)C(c2ccc(C(C)C)cc2)n2nc(SCc3ccccc3F)nc2N1 (stereo not given)	.	/	?	/	.	.
CC[C@H](C)/C=C(C)/C=C/C1=CC2=CC(=O)[C@]3(C)OC(=O)[C@@H](C(C)=O)[C@@H]3C2=CO1	.	.	.	?	?	?
Cn1c2ccccc2c2cnn(CC(=O)Nc3ccc(Cl)cc3)c(=O)c21	.	.	/	.	.	.
COc1ccc(NC(=O)c2ccc(-c3ccc(-c4noc(C)n4)cc3C)cc2)cc1OCCN(C)C	?	/	?	79.4µM	.	.
O=C(CN1C(=O)C2C3C=CC(C4CC34)C2C1=O)Nc1cccc2ncccc12 (stereo not given)	.	30µM	.	.	.	.
C[C@H](NC(=O)N1CCn2c1nc1ccccc12)C(=O)NC1CC1	/	.	/	.	.	/
O=C1CC(Nc2ccc(N3CCOCC3)cc2)C(=O)N1c1cccc(C(F)(F)F)c1 (stereo not given)	.	.	16µM	?	.	.
COCCNCC(=O)Nc1nc(C)cs1	.	.	.	44.7µM	.	.
CCOC(=O)c1cc2c(=O)n3cccc(C)c3nc2n(Cc2ccco2)c1=NC(=O)c1cccnc1	.	.	.	25.1µM	.	.
Cc1ccc(NC(=S)N(CCCN2CCOCC2)Cc2ccccn2)cc1Cl	.	.	.	32µM	.	.
O=C(c1ccc(Cl)cc1)c1oc2ccccc2c1CS(=O)c1ccc(Cl)cc1 (stereo not given)	.	.	.	56µM	.	.
CN(Cc1ccccc1F)c1ncnc2sccc12	/	.	/	.	.	/
O=C1NC(=O)/C(=C/c2ccc(-c3cc(C(=O)O)ccc3Cl)o2)S1	/	?	/	32µM	.	/
O=C(NCCNC(=O)c1cc(OCC(F)(F)F)ccc1OCC(F)(F)F)Nc1cccc(C(F)(F)F)c1	?	.	.	?	.	10µM
Cc1ccc(C2CC(c3ccccc3)=NN2C(=S)Nc2ccccc2)o1 (stereo not given)	.	.	?	45µM	.	.
COc1ccc(NC(=O)CSc2nc(-c3ccc(OC)cc3)[nH]c2-c2ccc(F)cc2)cc1	?	/	.	/	.	.
COCCNC(=S)Nc1ccc(N2CCCCC2)cc1	.	3.8µM	?	13µM	32µM	.
COc1ccc(-n2nc3c(c2NC(=O)COc2ccccc2OC)CS(=O)(=O)C3)cc1	/	.	/	/	/	/
CC(=O)N1CCN(c2ccc(NCc3cccs3)cc2)CC1	.	?	28µM	22µM	.	?
O=C(NCc1ccc(Cl)cc1)c1csc(-c2cccnc2)n1	.	30µM	/	.	.	.
CCCCCCCCN1C(=O)[C@H](CC(=O)N2CCCC2)C[C@@]2(C(=O)OC)CCCCC=C12	/	.	/	/	/	/
Oc1[nH]c2ccccc2c1N=Nc1nc2ccccc2s1	?	.	2µM	.	.	.
CC(=O)Nc1cccc(-c2ccnc3c2CC(C(=O)NCc2ccc(F)c(F)c2)O3)c1 (stereo not given)	/	.	/	/	/	/
Cc1ccc(NC(=O)CSC(C)C(=O)OCC(=O)N2CCN(C(=O)c3ccco3)CC2)cc1 (stereo not given)	/	.	/	/	.	/
CC1=C(/C=C/C(=O)O)C(C)(C)CCC1	.	.	.	.	.	.
Cc1ccc(S(=O)(=O)N2CCN(C(=O)CSCc3ccc(C(C)C)cc3)CC2)cc1	/	.	/	/	.	/
CCOC(=O)c1sc(N)c(C(=O)Nc2ccccc2)c1C	.	9.5µM	.	20µM	?	.

Assay outcomes (PubChem)
